This is a sample that favours compounds with a hit; in the whole collection about 3.1% have one here.
HSF1 activator – increases HSF-1 driven luciferase reporter signal. NIH3T3-HGL HSF-1 luciferase reporter, MG132, 8 h; 100% = twice DMSO control signal. activation, % at 9 µM. hit rate 1.7% among 300,000;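 active means mean replicate activation of at least 50% with a set share of replicates each reaching 50%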;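 further: 0% = median of the neutral control wells and 100% = twice that signal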
HIF act – HIF pathway transcriptional activation | activation, % at 7.5 µM (by protocol) | hit rate 0.32% among 300,000 | U2OS HRE-luciferase reporter, luminescence; normalized: DMSO 0%, desferrioxamine 100%;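 active means mean activation of at least 10% of the iron chelator positive control signal, with at least half of replicates also reaching 10%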
ARNT-TACC3 inh – disruptors of human ARNT/TACC3 interaction. Q9Y6A5. hit rate 0.66% among 390,000. inhibition, % at 9.99 µM. AID 623870. AlphaScreen His-ARNT PAS-B/GST-TACC3 binding, luminescence; TACC3 fragment carries E629A point mutation;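 active means mean inhibition of replicates at least 50% and at least half of replicates each reaching 50%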;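 further: 0% = complete ARNT plus TACC3 wells and 100% = ARNT alone without TACC3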
HSP90 inh – blocks HSP90-mediated luciferase refolding in reticulocyte lysate; inhibition, % at 5.6 µM; Rabbit reticulocyte lysate, luciferase refolding luminescence, 3 h; hit rate 0.91% among 290,000;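 active means inhibition above the screen-wide mean plus 3 SD, computed separately per campaign, cut at about 16% in these data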;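 further: 0% = DMSO wells and 100% = 60 µM geldanamycin wells; inhibitors lower the luminescence because luciferase stays unfolded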
HSF1 inh – HSF1 inhibition; NIH3T3-HGL HSE-luciferase, MG132-induced, luminescence 8 h; active compounds read low; activity change, negative = inhibition, % at 7.5 µM (by protocol); hit rate 0.77% among 300,000; AID 2098;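 active means more than half of replicate wells show activity change below -50%, luminescence cut by over half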;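 further: luciferase reports HSF-1 transcriptional activity via heat shock element; 0% = median of DMSO wells and -100% = zero luminescence signal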
* marks the source's active call; other numbers are inactive results; . = no result given; + = active, no number.

SMILES	HSF1 activator	HIF act	ARNT-TACC3 inh	HSP90 inh	HSF1 inh
CC1Oc2ccccc2N(CC(=O)NCc2ccccc2)C1=O (stereo not given)	-90	2	0	7	-88*
COc1cc(N=c2oc3c(C)ncc(CO)c3cc2C(N)=O)cc(OC)c1OC	15	0	35*	3	-7
Cn1cc(/C=N/NC(N)=S)c2ccccc21	-6	0	5	1	-2
COc1ccc(-c2nc(CN3CCN(Cc4ccccc4)CC3)c(C)o2)cc1	4	0	11	3	-6
Cc1nnc(NC(=O)c2cc3ccccc3o2)s1	11	1	-7	-4	11
COc1ccc(C(NC(C)=O)c2cc(Cl)c3cccnc3c2O)cc1OC (stereo not given)	-18	4	-5	2	-5
Cc1cccc(-c2cc(C(=O)Nc3ccncc3)c3ccccc3n2)c1	63*	-1	-1	-3	50
COC(=O)c1ccc(C)c(NC(=O)c2ccc(Cn3cc([N+](=O)[O-])cn3)o2)c1	60*	0	-2	-2	25
CO[C@H]1CN(C)C(=O)c2cc(NC(C)=O)ccc2OC[C@@H](C)N(Cc2cccnc2)C[C@H]1C	.	.	11	.	.
COc1cccc(NC(=O)CN2C(=O)c3cccnc3Oc3ccc(Cl)cc32)c1	36	1	1	-3	12
C[C@@H]1CN([C@@H](C)CO)C(=O)c2cccc(NC(=O)C3CC3)c2O[C@H]1CN(C)CC1CCCCC1	.	.	5	.	.
CCc1cccc(OCC(=O)Nc2ccc(S(=O)(=O)Nc3onc(C)c3C)cc2)c1	-82	.	-3	-3	-79*
CCOC(=O)/C=C/C(=O)Nc1ccc(S(=O)(=O)N(C)c2ccccc2)cc1	67*	-1	.	5	44
NC(=O)CC(NC(=O)c1ccccc1)c1ccc(N2CCCCCCC2)c([N+](=O)[O-])c1 (stereo not given)	-23	1	.	-1	-1
Cc1cc(C)c(C)c(S(=O)(=O)NCc2ccco2)c1C	78*	0	.	2	46
CCCCC(=O)NC(c1ccccc1OC)c1ccc2cccnc2c1O (stereo not given)	-25	63*	40	14	-20
COC(=O)c1ccc(=O)c2nc3/c(=C/O)c(O)cc(=O)c3[nH]c12	.	.	59*	2	.
CCOc1ccc(CNCCCSc2ncccn2)cc1	2	0	-5	-3	-2
O=[N+]([O-])c1ccc(Nc2ccc(F)cc2)nc1	20	1	-5	-2	-2
O=C(C[C@H]1CC[C@@H]2[C@H](COC[C@@H](O)CN2C(=O)c2ccncc2)O1)NC1Cc2ccccc2C1	.	.	15	.	.
COc1ccc(C(=O)COC(=O)CCN2C(=O)C3C4CC(C(Br)C4Br)C3C2=O)cc1 (stereo not given)	-71	0	-26	-2	-62*
CCc1ccc(NC(=S)Nc2ccc(S(=O)(=O)Nc3ncccn3)cc2)cc1	-51	-1	5	0	-56*
O=C(N/N=C/c1ccccc1)c1n[nH]c2c1CCCC2	41	2	-1	5	18
COC(=O)C[C@@H]1C[C@@H]2c3cc(NC(=O)Nc4ccc(OC)cc4)ccc3O[C@@H]2[C@H](CO)O1	.	.	0	.	.
O=C(O)CC1Sc2ccccc2NC1=O (stereo not given)	-1	0	-12	-2	0
SMILES	HSF1 activator	HIF act	ARNT-TACC3 inh	HSP90 inh	HSF1 inh
Cc1oc(-c2ccccc2F)nc1CS(=O)(=O)CC(=O)NCCCN1CCN(C)CC1	148*	0	.	1	100
Nc1ccccc1Nc1ccc([N+](=O)[O-])cc1[N+](=O)[O-]	60*	0	17	-1	18
C1CCC(Nc2nnnn2C2CCCCC2)CC1	-65	0	-8	0	-59*
O=C(Nc1ccc([N+](=O)[O-])cc1)C(=O)Nc1cccc(C(=O)O)c1	-77	-4	7	78*	-71*
CCOc1ccc(C(=O)NC(=S)Nc2ccccn2)cc1[N+](=O)[O-]	9	1	0	1	6
COc1ccc(NC(=S)NCCCn2ccnc2)cc1	-10	1	+	1	-6
COc1ccc(NC(=O)c2ccco2)cc1N	-63	2	37	-3	-57*
CCn1c2ccccc2c2cc(NC(=O)CSc3nnc(-c4cccc(OC)c4)n3N)ccc21	58*	0	-11	0	20
O=C(C[C@H]1CC[C@@H]2[C@H](COC[C@@H](O)CN2C(=O)c2ccc(F)cc2)O1)Nc1ccc(-c2ccccc2)cc1	.	.	1	.	.
COc1ccccc1-c1cc(C(F)(F)F)nc(S(C)(=O)=O)n1	256*	16*	1	9	216
CCN(c1ccccc1)S(=O)(=O)c1ccc(Cl)c(NC(=O)Nc2ccc(Cl)cc2C#N)c1	21	0	13	-8	18
Oc1c(C(Nc2nc3ccccc3s2)c2ccco2)ccc2cccnc12 (stereo not given)	-23	31*	14	2	-35
O=C(CCN1CCOCC1)N/N=C/c1cc([N+](=O)[O-])ccc1OC(F)F	-9	-1	-6	0	-7
CCN(CC)c1ccc(/C=N\NC(N)=O)cc1	-7	0	-5	2	-2
CCCNC(=O)C[C@H]1C[C@@H]2c3cc(NC(=O)Nc4ccccc4)ccc3O[C@@H]2[C@H](CO)O1	.	.	-6	.	.
CO[C@@H]1CN(C)C(=O)c2ccc(NC(=O)C3CCC3)cc2OC[C@@H](C)N(Cc2ccncc2)C[C@@H]1C	.	.	-2	.	.
CCCC(=O)Nc1cc(-c2nn(C)c(=O)c3ccccc23)ccc1OC	60*	0	28	0	26
CCC(=O)Nc1cc(NC(=O)CSc2ncc(-c3ccc(F)cc3)n2Cc2ccco2)ccc1C	77*	1	.	1	69
CN1CCN(Cc2nc3ccccc3c(=O)n2Cc2nc(-c3ccccc3F)cs2)CC1	-5	20*	14	1	6
C[C@H](CO)N1C[C@H](C)[C@@H](CN(C)Cc2cccnc2)Oc2cc(C#CC3CCCC3)ccc2S1(=O)=O	.	.	13	.	.
COc1cc(SC)ccc1C(=O)Nc1ccc(C)cc1C	40	10*	-10	0	26
COC(=O)C[C@H]1CC[C@@H]2[C@@H](COc3ccc(NC(=O)c4ccccc4OC)cc3C(=O)N2C)O1	.	.	5	.	.
O=S(=O)(Nc1ncccn1)c1ccccc1	-1	0	-4	0	-3
O=C(Nc1ccc2nn(-c3ccccc3)nc2c1)c1ccco1	54*	3	1	4	16
